Assay results taken from PubChem BioAssay (NCATS).
Where “and” joins values, the source holds several entries; their conditions need not be identical. Equal values may be shown once. Records with an inconclusive call do not appear. Calls of active or inactive are those of the source. Unless noted, the call rests on the fitted dose curve; in most records, active means well fitted curve in the direction sought with a large enough effect; inconclusive means small, poorly fitted or top-dose-only effect, or another doubt; inactive means no such curve, though single readings can be large; an effect the other way counts as inactive or inconclusive.

Tests used:
UISO = experiment: qHTS assay to identify novel small-molecules to repurpose for Merkel cell carcinoma treatment (AID 1296009); details: MCC and control cell lines, CellTiter-Glo viability, 72 h; series mostly up to 46 µM; further: nearly all actives have a fitted effect of over 60% in size; further: potency means the concentration at half of the fitted maximal effect
Outline: (§1)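 Viability readout: ATP luminescence (CellTiter-Glo) after 72 hr drug exposure at 37 degree celsius. Dose-response format was 8 points for NPC and 11 points for MIPE; data normalized to in-plate controls.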

C33A = experiment: Primary qHTS to identify gynecologic anti-cancer compounds using libraries of approved drugs and bioactive compounds (AID 1345084); details: Gynecologic cancer cell panel viability, ATPlite luminescence, 48 h; series mostly up to 57.5 µM; further: nearly all actives have a fitted effect of over 55% in size; further: potency means the concentration at half of the fitted maximal effect
Outline: (§2)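 Measured: luminescence after ATPlite addition (15 min, RT). Exposure: 48 h, 37 C, 5% CO2.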

CAOV3 = experiment: as above; details: Gynecologic cancer cell panel viability, ATPlite luminescence, 48 h; series mostly up to 57.5 µM
Outline: as §2

CASKI = experiment: as above; details: Gynecologic cancer cell panel viability, ATPlite luminescence, 48 h; series mostly up to 57.5 µM
Outline: as §2

Es-2 = experiment: as above; details: Gynecologic cancer cell panel viability, ATPlite luminescence, 48 h; series mostly up to 57.5 µM
Outline: as §2

HeLa = experiment: as above; details: Gynecologic cancer cell panel viability, ATPlite luminescence, 48 h; series mostly up to 57.5 µM
Outline: as §2

Hek293T = experiment: as above; details: Gynecologic cancer cell panel viability, ATPlite luminescence, 48 h, control line for the selectivity index; series mostly up to 57.5 µM
Outline: as §2

JEG-3 = experiment: as above; details: Gynecologic cancer cell panel viability, ATPlite luminescence, 48 h; series mostly up to 57.5 µM
Outline: as §2

OV90 = experiment: as above; details: Gynecologic cancer cell panel viability, ATPlite luminescence, 48 h; series mostly up to 57.5 µM
Outline: as §2

PA-1 = experiment: as above; details: Gynecologic cancer cell panel viability, ATPlite luminescence, 48 h; series mostly up to 57.5 µM
Outline: as §2

SKOV3 = experiment: as above; details: Gynecologic cancer cell panel viability, ATPlite luminescence, 48 h; series mostly up to 57.5 µM
Outline: as §2

Tov-21-G = experiment: as above; details: Gynecologic cancer cell panel viability, ATPlite luminescence, 48 h; series mostly up to 57.5 µM
Outline: as §2

Tov112D = experiment: as above; details: Gynecologic cancer cell panel viability, ATPlite luminescence, 48 h; series mostly up to 57.5 µM
Outline: as §2

[1] = Drug repurposing screens with cells derived from glioblastoma tumor samples (AID 1345199); details: GBM patient neurospheres viability, ATP luminescence, 48 h; further: nearly all actives have a fitted effect of over 40% in size; further: potency means the concentration at half of the fitted maximal effect; on activity, negative = cell killing: on the % scale 0 is the no-effect control and ±100 the full control effect
Outline: (§3)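 Primary testing used CD133+ neurospheres from four GBM patients, seven concentrations, 48 h exposure and ATP-based viability; confirmation added three slower-growing patient lines.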

WaGa = experiment: qHTS assay to identify novel small-molecules to repurpose for Merkel cell carcinoma treatment (AID 1296009); details: MCC and control cell lines, CellTiter-Glo viability, 72 h; series mostly up to 46 µM; further: nearly all actives have a fitted effect of over 60% in size; further: potency means the concentration at half of the fitted maximal effect
Outline: as §1

astro = experiment: Drug repurposing screens with cells derived from glioblastoma tumor samples (AID 1345199); details: viability, ATP luminescence, 48 h; series mostly up to 45.9 µM; further: nearly all actives have a fitted effect of over 40% in size; further: potency means the concentration at half of the fitted maximal effect; on activity, negative = cell killing: on the % scale 0 is the no-effect control and ±100 the full control effect
Outline: as §3

[2] = target: Nuclear receptor subfamily 1 group I member 2 (Rattus norvegicus) (UniProt Q9R1A7); experiment: qHTS assay for small molecule activators of the rat pregnane X receptor (rPXR) signaling pathway (AID 651751; call rule not given here; further: 0% is about no effect); details: rPXR reporter cells, luciferase (One-Glo), 24 h
Chain of Nuclear receptor subfamily 1 group I member 2 (Rattus norvegicus) (Q9R1A7 whole entry, looked up): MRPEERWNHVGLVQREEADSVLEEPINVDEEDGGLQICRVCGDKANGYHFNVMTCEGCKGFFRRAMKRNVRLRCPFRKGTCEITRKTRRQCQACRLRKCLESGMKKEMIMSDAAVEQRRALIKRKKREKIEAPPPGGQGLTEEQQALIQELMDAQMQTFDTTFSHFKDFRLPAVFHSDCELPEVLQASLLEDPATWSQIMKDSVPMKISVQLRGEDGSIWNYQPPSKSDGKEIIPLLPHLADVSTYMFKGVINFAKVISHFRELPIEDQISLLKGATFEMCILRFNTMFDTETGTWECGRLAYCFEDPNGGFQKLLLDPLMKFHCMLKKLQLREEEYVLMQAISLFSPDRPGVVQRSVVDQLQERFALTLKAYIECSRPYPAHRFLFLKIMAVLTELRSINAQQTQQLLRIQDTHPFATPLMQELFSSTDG

[3] = qHTS assay for small molecule activators of the human pregnane X receptor (PXR) signaling pathway (AID 720659; call rule not given here; further: 0% is about no effect); details: DPX-2 HepG2 CYP3A4-luciferase, 24 h; series mostly up to 92.3 µM
[4] = at 45.9 µM (top of the series), tumour line B
[5] = at 45.9 µM (top of the series), tumour line D
[6] = at 46 µM (top of the series), tumour line A
[7] = at 91.6 µM (top of the series), tumour line B
[8] = at 91.6 µM (top of the series), tumour line D
[9] = at 21.2 µM (top of the series), tumour line B
[10] = at 21.2 µM (top of the series), tumour line D

CC(C)=C[C@@H]1[C@@H](C(=O)OCc2coc(Cc3ccccc3)c2)C1(C)C
inactive: Potency (UISO) | Potency (C33A) | Potency (CAOV3) | Potency (CASKI) | Potency (Es-2) | Potency (HeLa) | Potency (Hek293T) | Potency (JEG-3) | Potency (OV90) | Potency (PA-1) | Potency (SKOV3) | Potency (Tov-21-G) | Potency (Tov112D) | activity, negative = cell killing [1, 4] -21% | activity, negative = cell killing [1, 5] -13.8%

CCCCCCCCCCCC[N+](C)(C)CCOc1ccccc1
inactive: Potency (JEG-3) | max response [2] -13.8%
active: Potency (UISO) 9.44 µM | Potency (WaGa) 4.22 µM | Potency (Es-2) 31.6 µM | Potency (HeLa) 31.6 µM | Potency ([1]; tumour line A) 12.6 µM | Potency ([1]; tumour line B) 15.8 µM | Potency ([1]; tumour line D) 11.2 µM | Potency (astro) 20 µM

Oc1c(Br)cc(Br)cc1Br
inactive: Potency (UISO) | Potency (WaGa) | Potency (C33A) | Potency (CASKI) | Potency (Es-2) | Potency (HeLa) | Potency (Hek293T) | Potency (JEG-3) | Potency (OV90) | Potency (PA-1) | Potency (SKOV3) | Potency (Tov-21-G) | Potency (Tov112D) | activity, negative = cell killing [1, 4] -7.26% | activity, negative = cell killing [1, 5] 14.2% | activity, negative = cell killing [1, 6] -28% | Potency (astro) | max response [2] 8.69% and -3.29%

CCCC(C)C1(CC)C(=O)N=C(S)NC1=O (stereo unspecified)
inactive: Potency (UISO) | Potency (WaGa) | Potency (C33A) | Potency (CASKI) | Potency (Es-2) | Potency (HeLa) | Potency (Hek293T) | Potency (JEG-3) | Potency (PA-1) | Potency (Tov-21-G) | Potency (Tov112D) | activity, negative = cell killing [1, 4] -11.2% | activity, negative = cell killing [1, 5] -14.3% | activity, negative = cell killing [1, 6] -28.3% | Potency (astro)

COc1ccc2c3c1O[C@H]1[C@@H](O)C=C[C@H]4[C@@H](C2)N(C)CC[C@@]341
inactive: activity, negative = cell killing [1, 7] -11% | activity, negative = cell killing [1, 8] -4.9%
active: Potency (UISO) 15 µM | Potency (WaGa) 5.34 µM | Potency (CASKI) 31.6 µM | Potency ([1]; tumour line A) 44.7 µM

COc1cc(C[C@@H](C)N)c(OC)cc1C
inactive: Potency (UISO) | Potency (WaGa) | Potency (CASKI) | Potency (Es-2) | Potency (HeLa) | Potency (Hek293T) | Potency (JEG-3) | Potency (PA-1) | Potency (SKOV3) | Potency (Tov-21-G) | Potency (Tov112D) | activity, negative = cell killing ([1]; at 108 µM (top of the series), tumour line B) -21.2% | activity, negative = cell killing ([1]; at 108 µM (top of the series), tumour line D) -18.9% | Potency (astro)
active: Potency ([1]; tumour line A) 31.6 µM

CC1COC2(c3ccccc3Cl)c3cc(Cl)ccc3NC(=O)CN12 (stereo unspecified)
inactive: Potency (UISO) | Potency (C33A) | Potency (CAOV3) | Potency (CASKI) | Potency (Es-2) | Potency (HeLa) | Potency (Hek293T) | Potency (JEG-3) | Potency (PA-1) | Potency (SKOV3) | Potency (Tov-21-G) | Potency (Tov112D)

Cc1nc2ccccc2c(=O)n1-c1ccccc1Cl
inactive: Potency (UISO) | Potency (WaGa) | Potency (C33A) | Potency (Es-2) | Potency (HeLa) | Potency (Hek293T) | Potency (JEG-3) | Potency (OV90) | Potency (PA-1) | Potency (SKOV3) | Potency (Tov-21-G) | Potency (Tov112D) | activity, negative = cell killing [1, 7] -7.8% | activity, negative = cell killing [1, 8] -27.3% | Potency (astro)
active: Potency ([1]; tumour line A) 39.8 µM

Cc1ncc2n1-c1ccc(Cl)cc1C(c1ccccc1F)=NC2
inactive: Potency (UISO) | Potency (C33A) | Potency (CAOV3) | Potency (CASKI) | Potency (Es-2) | Potency (HeLa) | Potency (Hek293T) | Potency (JEG-3) | Potency (PA-1) | Potency (SKOV3) | Potency (Tov-21-G) | Potency (Tov112D) | activity, negative = cell killing [1, 4] -17.8% | activity, negative = cell killing [1, 5] -1.25%

Oc1ccc2[nH]cc(CCCCN3CC=C(c4ccccc4)CC3)c2c1
inactive: Potency (C33A) | Potency (CASKI) | Potency (Es-2) | Potency (HeLa) | Potency (JEG-3) | Potency (OV90) | Potency (SKOV3) | Potency (Tov-21-G) | Potency (Tov112D)
active: Potency (UISO) 8.41 µM | Potency (WaGa) 2.99 µM

CCC1(c2cccc(O)c2)CCCCN(C)C1 (stereo unspecified)
inactive: Potency (UISO) | Potency (WaGa) | Potency (C33A) | Potency (CASKI) | Potency (Es-2) | Potency (HeLa) | Potency (Hek293T) | Potency (JEG-3) | Potency (OV90) | Potency (PA-1) | Potency (SKOV3) | Potency (Tov-21-G) | Potency (Tov112D) | activity, negative = cell killing [1, 9] -5.3% | activity, negative = cell killing [1, 10] -23.7% | Potency (astro)

O=C(N[C@H]1N=C(c2ccccc2F)c2cccc3c2N(CC3)C1=O)c1cc2ccccc2[nH]1
inactive: Potency (UISO) | Potency (WaGa) | Potency (CAOV3) | Potency (CASKI) | Potency (Es-2) | Potency (HeLa) | Potency (Hek293T) | Potency (JEG-3) | Potency (OV90) | Potency (PA-1) | Potency (Tov-21-G) | Potency (Tov112D) | activity, negative = cell killing [1, 4] 9.35% | Potency (astro)

C[C@H]1C(=O)O[C@@H]2CCN3CC=C(COC(=O)[C@](C)(O)[C@]1(C)O)[C@H]23
inactive: Potency (UISO) | Potency (WaGa) | Potency (C33A) | Potency (CASKI) | Potency (Es-2) | Potency (HeLa) | Potency (Hek293T) | Potency (JEG-3) | Potency (OV90) | Potency (PA-1) | Potency (Tov-21-G) | Potency (Tov112D) | activity, negative = cell killing [1, 4] -12.9% | activity, negative = cell killing [1, 5] -22.3% | activity, negative = cell killing [1, 6] -27.9% | Potency (astro) | max response [2] 0.678% | outcome [3]

COc1ccc(CN2CCNCC2)c(OC)c1OC
inactive: Potency (UISO) | Potency (WaGa) | Potency (C33A) | Potency (CASKI) | Potency (Es-2) | Potency (HeLa) | Potency (Hek293T) | Potency (JEG-3) | Potency (OV90) | Potency (PA-1) | Potency (SKOV3) | Potency (Tov-21-G) | Potency (Tov112D) | activity, negative = cell killing [1, 9] -2.66% | activity, negative = cell killing [1, 10] -1.27% | Potency (astro)
